Test results published in PubChem BioAssay.
Where “and” joins values, the source holds several entries; their conditions need not be identical. Equal values may be shown once. Inconclusive results are not listed. For some assays here: Potency and affinity values are given separately. Calls of active or inactive are those of the source.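 How the source made its calls, unless noted: active means at least 20% inhibition of 6-phosphogluconate dehydrogenase activity; inactive means the rest.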

Columns and labels:
[1] = blockers of polyQ-driven CASP3 activation – cell-based (AID 1583); conditions: polyglutamine-induced caspase-3 activation, cell assay; stronger effect = higher value;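 tested at 10 µM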
[2] = yeast 75Q aggregation reduction – 75Q-TubU reporter (AID 1593); conditions: Yeast 75Q polyglutamine aggregation reporter
[3] = restoration of touch response, mutant HTT neurons – whole organism, C. elegans mechanosensory neurons, N-terminal huntingtin (AID 1599); conditions: C. elegans polyQ-huntingtin mechanosensory neurons, stronger effect = higher value
[4] = blockers of cytochrome c efflux from mitochondria – biochemical, purified mitochondria (AID 1603); conditions: stronger effect = lower value;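 further: mouse liver mitochondria challenged with calcium chloride; signal normalized to the plate average as 100%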
[5] = polyglutamine aggregate formation blockers (AID 1604); conditions: polyglutamine-induced protein aggregation inhibition assay; stronger effect = higher value; tested at 2.5 µM
[6] = glutamate transport activators, MN-1 cells, MN-1 cell line (AID 1612); conditions: MN-1 motor neuron cells, stronger effect = higher value;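 further: tested at 1 µM final; 0% = mean of DMSO vehicle wells on each plate; positive means more glutamate uptake than control and negative means less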
[7] = GFP-Q80 aggregate reduction, neuronal-like cells, cell-based, NGF-treated PC12, GFPQ80 (AID 1614); conditions: PC12 NGF-treated GFP-polyQ80 inclusion reduction;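 further: lower means fewer inclusions and 0 means no inclusions at all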
[8] = 75Q-TubH aggregate inhibition, S. cerevisiae, yeast (AID 1616); conditions: S. cerevisiae 75Q-TubH polyglutamine aggregation suppression; stronger effect = higher value
[9] = compounds altering circadian rhythm period length – cell-based, LOPAC library, luminescence reporter (AID 2774; call rule not given here;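 further: values are relative to mean of DMSO wells on each plate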); conditions: circadian reporter cells, at 7 µM, actives lie on both sides
[10] = test system: Hepatitis C virus NS3 helicase; test: blockers of NS3h binding to ssDNA – biochemical, fluorescence polarization, LOPAC1280 library, primary screen (AID 687035; in the data active means inhibition above about 37%); conditions: Purified HCV NS3 helicase, Cy5-dT15 ssDNA binding fluorescence polarization; stronger effect = higher value; concentration not given here
[11] = compounds altering Cy5-DNA-NS3h complex signal – biochemical, LOPAC1280, artefact control for HCV NS3 helicase inhibitor project (AID 687037; call rule not given here); conditions: Cy5-DNA-NS3h complex fluorescence interference counterscreen
[12] = target: 6-phosphogluconate dehydrogenase, decarboxylating (Homo sapiens) (UniProt P52209); test: inhibition of human phosphogluconate dehydrogenase – biochemical, recombinant enzyme, NADPH absorbance, primary screen (AID 1159550); conditions: recombinant 6PGD, NADPH absorbance 341 nm; at 10 µM; stronger effect = higher value
Sequence of 6-phosphogluconate dehydrogenase, decarboxylating (Homo sapiens) (P52209 whole entry, looked up): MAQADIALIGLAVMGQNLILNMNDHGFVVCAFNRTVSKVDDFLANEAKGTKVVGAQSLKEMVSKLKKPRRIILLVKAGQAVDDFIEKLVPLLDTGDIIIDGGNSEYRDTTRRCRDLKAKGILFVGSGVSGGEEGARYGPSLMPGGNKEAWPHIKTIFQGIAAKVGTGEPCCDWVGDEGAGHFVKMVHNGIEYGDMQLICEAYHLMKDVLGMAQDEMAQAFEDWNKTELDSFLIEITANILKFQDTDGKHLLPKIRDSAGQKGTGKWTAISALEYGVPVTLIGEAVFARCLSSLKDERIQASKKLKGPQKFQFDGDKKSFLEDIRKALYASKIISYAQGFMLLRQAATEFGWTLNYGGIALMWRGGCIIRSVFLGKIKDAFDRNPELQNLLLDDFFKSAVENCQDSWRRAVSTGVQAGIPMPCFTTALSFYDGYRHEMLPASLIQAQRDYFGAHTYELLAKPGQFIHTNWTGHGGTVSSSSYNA

[13] = viability loss with induced miR-34 in A549 – imaging, A549 dox-inducible miR-34, nuclei and caspase counts, primary screen (AID 1347080;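 active means compounds whose cell count with miR-34 switched on is under 0.7 times the count with it off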); conditions: A549 miR-34 inducible, Hoechst nuclei count, 48 h
[14] = blockers of cellular phospholipid synthesis – cell-based, LOPAC library, screen 4, primary screen (AID 1347384; call rule not given here); conditions: animal cells, phospholipid biosynthesis inhibition screen; at 10 µM
[15] = target: Mitogen-activated protein kinase 7 (Homo sapiens) (UniProt Q13164); test: Gal4-ERK5 driven luciferase induction – cell-based, HTS, primary screen (AID 1508626;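 active means luciferase signal above three times the same-plate solvent-only control wells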;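 further: luciferase driven by Gal4-ERK5 fusion binding five Gal4 sites before minimal TATA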); conditions: HeLa Gal4-ERK5 transactivation, 18 h, at 5 µM, stronger effect = higher value
Sequence of Mitogen-activated protein kinase 7 (Homo sapiens) (Q13164 whole entry, looked up, the tested form may be a part): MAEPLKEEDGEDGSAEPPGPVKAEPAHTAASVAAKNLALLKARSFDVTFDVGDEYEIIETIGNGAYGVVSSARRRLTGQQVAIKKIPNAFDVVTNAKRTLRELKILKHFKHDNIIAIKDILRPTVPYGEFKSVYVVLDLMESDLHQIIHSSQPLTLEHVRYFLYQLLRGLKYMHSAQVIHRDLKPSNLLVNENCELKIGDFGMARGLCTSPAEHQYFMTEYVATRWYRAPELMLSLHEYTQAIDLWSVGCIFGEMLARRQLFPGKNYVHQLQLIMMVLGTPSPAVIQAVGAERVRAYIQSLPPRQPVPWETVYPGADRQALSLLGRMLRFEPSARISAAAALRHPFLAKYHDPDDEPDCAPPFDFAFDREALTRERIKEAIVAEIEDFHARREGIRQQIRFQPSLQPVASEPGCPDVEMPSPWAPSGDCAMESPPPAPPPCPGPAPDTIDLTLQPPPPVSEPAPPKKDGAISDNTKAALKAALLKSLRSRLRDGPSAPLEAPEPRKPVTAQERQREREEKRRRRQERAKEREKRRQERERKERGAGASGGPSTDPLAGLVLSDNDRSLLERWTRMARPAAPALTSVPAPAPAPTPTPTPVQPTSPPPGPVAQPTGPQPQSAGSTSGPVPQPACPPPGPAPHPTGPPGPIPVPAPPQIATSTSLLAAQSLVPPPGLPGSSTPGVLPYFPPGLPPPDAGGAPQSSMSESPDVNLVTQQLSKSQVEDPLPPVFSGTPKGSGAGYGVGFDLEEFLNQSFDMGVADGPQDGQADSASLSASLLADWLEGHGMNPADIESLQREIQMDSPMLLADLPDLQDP

[16] = galactose survival enhancers in mitochondrial complex I cybrids – cell-based, galactose medium, ATP luminescence, primary screen (AID 1645843;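 active means z-score of at least 1.8 in each of two replicates, scored against plate mean and spread of sample wells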;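 further: positive z means more ATP and so rescue of galactose-driven cybrid death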); conditions: complex I mutant cybrid cells, 72 h, stronger effect = higher value
[17] = target: ATP-dependent translocase ABCB1 (Homo sapiens) (UniProt P08183); test: P-glycoprotein substrate transport blockade – cell-based (AID 377; in the data active means fluorescence slope change above about 50%); conditions: MDR1-expressing cells, fluorescent substrate accumulation slope; stronger effect = higher value; concentration not given here
Sequence of ATP-dependent translocase ABCB1 (Homo sapiens) (P08183 whole entry, looked up): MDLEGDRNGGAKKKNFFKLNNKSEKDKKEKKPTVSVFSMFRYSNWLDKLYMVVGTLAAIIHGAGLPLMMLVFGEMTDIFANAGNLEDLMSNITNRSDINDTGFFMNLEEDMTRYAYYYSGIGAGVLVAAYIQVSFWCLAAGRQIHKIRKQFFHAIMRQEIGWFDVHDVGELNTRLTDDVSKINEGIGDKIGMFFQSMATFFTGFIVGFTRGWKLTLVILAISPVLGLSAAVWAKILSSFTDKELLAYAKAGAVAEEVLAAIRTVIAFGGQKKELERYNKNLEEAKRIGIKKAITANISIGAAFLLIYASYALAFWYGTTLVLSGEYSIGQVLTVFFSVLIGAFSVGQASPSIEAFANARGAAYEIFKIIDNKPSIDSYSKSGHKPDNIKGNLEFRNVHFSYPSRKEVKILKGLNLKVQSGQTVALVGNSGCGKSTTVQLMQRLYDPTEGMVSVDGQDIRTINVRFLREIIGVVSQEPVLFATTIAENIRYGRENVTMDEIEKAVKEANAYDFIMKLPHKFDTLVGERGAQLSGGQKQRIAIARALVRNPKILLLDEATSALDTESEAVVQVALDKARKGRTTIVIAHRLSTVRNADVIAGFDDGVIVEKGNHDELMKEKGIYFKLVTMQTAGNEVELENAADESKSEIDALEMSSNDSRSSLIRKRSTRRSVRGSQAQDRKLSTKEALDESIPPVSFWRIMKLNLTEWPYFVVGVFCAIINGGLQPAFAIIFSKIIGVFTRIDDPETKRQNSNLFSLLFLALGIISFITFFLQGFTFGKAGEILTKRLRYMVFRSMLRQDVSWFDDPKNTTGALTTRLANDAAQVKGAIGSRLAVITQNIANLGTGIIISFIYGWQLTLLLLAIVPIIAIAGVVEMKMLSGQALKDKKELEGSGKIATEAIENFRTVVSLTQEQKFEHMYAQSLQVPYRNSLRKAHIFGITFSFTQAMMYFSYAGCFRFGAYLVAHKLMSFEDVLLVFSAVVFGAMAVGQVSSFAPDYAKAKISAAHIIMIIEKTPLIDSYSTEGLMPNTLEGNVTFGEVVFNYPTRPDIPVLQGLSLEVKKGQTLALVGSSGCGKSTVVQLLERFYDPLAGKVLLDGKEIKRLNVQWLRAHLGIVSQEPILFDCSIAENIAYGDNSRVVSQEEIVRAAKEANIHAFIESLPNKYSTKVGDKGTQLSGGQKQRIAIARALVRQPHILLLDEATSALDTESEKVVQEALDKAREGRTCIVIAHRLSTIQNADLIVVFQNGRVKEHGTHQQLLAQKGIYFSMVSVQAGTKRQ

[18] = compounds altering viability of human ES cells (AID 493140; call rule not given here;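 further: cells exposed to compounds for four days before counting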); conditions: human embryonic stem cell survival screen; stronger effect = higher value
[19] = P. berghei load reduction in hepatocytes – cell-based, HepG2, luciferase luminescence, HepG2 viability, primary screen (AID 624349; in the data active means parasite load remaining mostly below about 12%, no sharp cut-off; inactive means mostly above about 10%;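 further: 100% = mean of DMSO negative control wells on the same plate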); conditions: P. berghei liver stage in HepG2, luciferase luminescence, concentration not given here; parasite load remaining: stronger effect = lower value; viability: measured here: HepG2 viability without parasites
[20] = MELAS cybrid and Rieske KO viability enhancers – cell-based, MELAS cybrids, Rieske KO mouse fibroblasts, CellTiter-Glo, primary screen (AID 1508586;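 active means mean z-score across replicates of 1.96 or higher in either the MELAS or the Rieske mutant cell line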;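 further: z relative to plate mean and SD of compound and empty wells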); conditions: low glucose
[21] = target: NAD(+) hydrolase SARM1 (Homo sapiens) (UniProt Q6SZW1); test: blocking NAD cleavage by SARM1 SAM-TIR – cell lysate, NAD-Glo luminescence (AID 1508614;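 active means compound whose remaining NAD level is above about 45 nM, limit read from the data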); conditions: SAM-TIR HEK293T lysate NADase, at 1 µM, stronger effect = higher value
Sequence of NAD(+) hydrolase SARM1 (Homo sapiens) (Q6SZW1 whole entry, looked up): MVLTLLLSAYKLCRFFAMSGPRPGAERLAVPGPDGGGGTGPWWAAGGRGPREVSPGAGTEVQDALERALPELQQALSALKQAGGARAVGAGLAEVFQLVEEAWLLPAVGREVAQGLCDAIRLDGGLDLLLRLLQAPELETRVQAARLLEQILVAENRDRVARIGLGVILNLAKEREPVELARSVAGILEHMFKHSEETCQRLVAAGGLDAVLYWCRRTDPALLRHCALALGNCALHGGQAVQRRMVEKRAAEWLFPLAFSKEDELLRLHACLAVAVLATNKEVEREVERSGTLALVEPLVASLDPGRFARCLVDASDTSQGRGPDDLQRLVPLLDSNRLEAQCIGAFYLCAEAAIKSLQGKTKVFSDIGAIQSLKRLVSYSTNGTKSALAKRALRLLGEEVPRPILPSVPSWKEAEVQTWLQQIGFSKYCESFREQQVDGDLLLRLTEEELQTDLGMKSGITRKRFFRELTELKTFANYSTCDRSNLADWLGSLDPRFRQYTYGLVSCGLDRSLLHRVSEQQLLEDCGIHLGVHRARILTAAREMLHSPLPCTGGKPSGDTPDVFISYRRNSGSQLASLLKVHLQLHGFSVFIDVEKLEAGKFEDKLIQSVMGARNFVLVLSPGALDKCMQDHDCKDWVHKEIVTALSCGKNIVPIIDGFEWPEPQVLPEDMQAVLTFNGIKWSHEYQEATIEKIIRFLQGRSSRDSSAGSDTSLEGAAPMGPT

[22] = viability loss in pontine glioma line – cell-based, SU-DIPG-XIII, MIPE4.0, CellTiter-Glo, qHTS, dose response (AID 1347061; cut-off not given, nearly all actives have AC50 up to about 37 µM;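 further: cells exposed to compound for 48 hours before readout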); conditions: CellTiter-Glo ATP luminescence
[23] = viability loss in pontine glioma line – cell-based, JHH-DIPG-1, MIPE4.0, CellTiter-Glo, qHTS, dose response (AID 1347062; cut-off not given, nearly all actives have AC50 up to about 27 µM); conditions: JHH-DIPG-1 viability, CellTiter-Glo ATP luminescence
[24] = stronger effect = lower value, cell number ratio, induced over uninduced
[25] = measured here: relative caspase fold change +Dox/-Dox
[26] = measured here: total cells with miR-34 induction, stronger effect = lower value
[27] = measured here: total cells without miR-34 induction
[28] = MELAS cybrid survival, CellTiter-Glo 48 h, stronger effect = higher value
[29] = Rieske KO mouse fibroblast survival, CellTiter-Glo 72 h

SMILES: CC(=O)NCCc1c[nH]c2ccc(O)cc12
- inhibition [1]: 26.8%
- score [2]: 1.5
- rescue above control [3]: 2.04
- cytochrome c release ratio [4]: 0.84
- inhibition of aggregation [5]: 31.4%
- glutamate uptake change [6]: 0.88%
- inclusion score [7]: 2
- aggregation suppression score [8]: 1.34
- period change [9]: -0.07 h (inactive)
- inhibition [10]: 0% (inactive)
- fluorescence ratio (interference) [11]: 1 (inactive)
- inhibition [12]: 8.58% (inactive)
- fold change [13, 24]: 1.02 (inactive)
- fold change [13, 25]: 1.87
- cell count [13, 26]: 10700
- cell count [13, 27]: 10400
- outcome [14]: inactive
- luciferase signal [15]: 32 AU (inactive)
- z-score [16]: 0.08 (inactive)

SMILES: COc1ccc(C(Cl)=C(c2ccc(OC)cc2)c2ccc(OC)cc2)cc1
- fluorescence slope change [17]: 9.3% (inactive)
- survival [18]: 4.42 (inactive)
- parasite load remaining [19]: 9.26% (inactive) and 45.4% (inactive) and 50.6% (inactive)
- viability [19]: 85.2% and 70.2% and 89.6%
- inhibition [12]: 7.15% (inactive)
- fold change [13, 24]: 0.946 (inactive) and 0.925 (inactive)
- fold change [13, 25]: 1.03 and 1.43
- cell count [13, 26]: 9940 and 11400
- cell count [13, 27]: 10500 and 12300
- z-score [20, 28]: 0.437 (inactive)
- z-score [20, 29]: 0.0944
- luciferase signal [15]: 40 AU (inactive)

SMILES: Oc1cc2c(cc1O)[C@@H]1c3ccc(O)c(O)c3OC[C@]1(O)C2
- inhibition [12]: 1.84% (inactive)
- fold change [13, 24]: 0.884 (inactive)
- fold change [13, 25]: 0.956
- cell count [13, 26]: 9250
- cell count [13, 27]: 10500
- z-score [20, 28]: -0.379 (inactive)
- z-score [20, 29]: 0.131
- luciferase signal [15]: 28 AU (inactive)

SMILES: C=C1CC[C@H](O)C/C1=C/C=C1\CCC[C@]2(C)[C@@H]([C@H](C)/C=C/[C@H](C)C(C)C)CC[C@@H]12
- fluorescence slope change [17]: 66.6% (active)
- parasite load remaining [19]: 50.6% (inactive)
- viability [19]: 130%
- inhibition [12]: 12.3% (inactive)
- fold change [13, 24]: 0.934 (inactive)
- fold change [13, 25]: 1.53
- cell count [13, 26]: 7580
- cell count [13, 27]: 8110
- remaining NAD [21]: 10 nM (inactive)
- luciferase signal [15]: 144 AU (inactive)

SMILES: CO/N=C(\C(=O)N[C@@H]1C(=O)N2C(C(=O)OCOC(=O)C(C)(C)C)=C(/C=C\c3scnc3C)CS[C@H]12)c1csc(N)n1
- inhibition [12]: -4.41% (inactive)
- outcome [22]: inactive
- outcome [23]: inactive
- remaining NAD [21]: 10 nM (inactive)

SMILES: C[C@]12CC[C@H]3C(=CCc4cc(O)ccc43)[C@@H]1CCC2=O
- fluorescence slope change [17]: 51.2% (active)
- survival [18]: 2.75 (inactive)
- parasite load remaining [19]: 125% (inactive)
- viability [19]: 97.4%
- inhibition [12]: 9.47% (inactive)
- fold change [13, 24]: 0.908 (inactive)
- fold change [13, 25]: 1.13
- cell count [13, 26]: 7380
- cell count [13, 27]: 8130
- z-score [20, 28]: 0.735 (inactive)
- z-score [20, 29]: 0.488
- remaining NAD [21]: 10 nM (inactive)
- luciferase signal [15]: 84 AU (inactive)

SMILES: CO/N=C(\C(=O)N[C@@H]1C(=O)N2C(C(=O)O)=C(COC(N)=O)CS[C@H]12)c1ccco1
- parasite load remaining [19]: 120% (inactive)
- viability [19]: 107%
- inhibition [12]: -1.88% (inactive)
- fold change [13, 24]: 0.899 (inactive)
- fold change [13, 25]: 1.25
- cell count [13, 26]: 8800
- cell count [13, 27]: 9790
- z-score [20, 28]: -0.736 (inactive)
- z-score [20, 29]: -1.31
- remaining NAD [21]: 10 nM (inactive)
- luciferase signal [15]: 48 AU (inactive)

SMILES: CN(C)CC/C=C1/c2ccccc2Sc2ccc(Cl)cc21
- fluorescence slope change [17]: 115% (active)
- survival [18]: 1.25 (inactive)
- parasite load remaining [19]: 63.4% (inactive)
- viability [19]: 75.2%
- inhibition [12]: -16.6% (inactive)
- remaining NAD [21]: 10 nM (inactive)

SMILES: CC(=O)NC(CC(C)C)C(=O)O (configuration not stated)
- inhibition [12]: 4.75% (inactive)
- remaining NAD [21]: 10 nM (inactive)

SMILES: CC(=O)N[C@@H](CC(=O)O)C(=O)O
- parasite load remaining [19]: 117% (inactive)
- viability [19]: 106%
- inhibition [12]: 3.38% (inactive)
- fold change [13, 24]: 0.841 (inactive)
- fold change [13, 25]: 1.57
- cell count [13, 26]: 8620
- cell count [13, 27]: 10300
